# How the values were obtained:
# Test in all cases: SPOT peptide array binding signal intensity (averaged, normalized) (arbitrary units (background-subtracted, floor 0; scale differs between SH3 domains)); higher = stronger binding of the SH3 domain to the peptide
# ScBbc1 = molecular target: ScBbc1
# In short: (§1)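 GST-SH3 fusions from four yeast species, purified on glutathione Sepharose, were incubated at 10 μg/ml overnight at 4°C on membranes of synthetic 15-mer peptides in which cysteines were replaced with serines. Binding signal is the normalized, background-subtracted spot intensity averaged over replicates, in domain-specific arbitrary units.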
# ScBem1-D1 = molecular target: ScBem1-D1
# In short: as §1
# ScBzz1-D1 = molecular target: ScBzz1-D1
# In short: as §1
# ScBzz1-D2 = molecular target: ScBzz1-D2
# In short: as §1
# ScCyk3 = molecular target: ScCyk3
# In short: as §1
# ScFus1 = molecular target: ScFus1
# In short: as §1
# ScHof1 = molecular target: ScHof1
# In short: as §1
# ScHse1 = molecular target: ScHse1
# In short: as §1
# ScLsb1 = molecular target: ScLsb1
# In short: as §1
# ScLsb2 = molecular target: ScLsb2
# In short: as §1
# ScLsb3 = molecular target: ScLsb3
# In short: as §1
# ScLsb4 = molecular target: ScLsb4
# In short: as §1
# ScMyo3 = molecular target: ScMyo3
# In short: as §1
# ScMyo5 = molecular target: ScMyo5
# In short: as §1
# ScNbp2 = molecular target: ScNbp2
# In short: as §1
# ScPex13 = molecular target: ScPex13
# In short: as §1
# ScRvs167 = molecular target: ScRvs167
# In short: as §1
# ScSho1 = molecular target: ScSho1
# In short: as §1
# ScSla1-D1-D2 = molecular target: ScSla1-D1-D2
# In short: as §1
# ScSla1-D3 = molecular target: ScSla1-D3
# In short: as §1
# SpAbp1-D1 = molecular target: SpAbp1-D1
# In short: as §1
# SpBbc1 = molecular target: SpBbc1
# In short: as §1
# SpBzz1-D1 = molecular target: SpBzz1-D1
# In short: as §1
# SpBzz1-D2 = molecular target: SpBzz1-D2
# In short: as §1
# SpCyk3 = molecular target: SpCyk3
# In short: as §1
# SpHof1 = molecular target: SpHof1
# In short: as §1
# SpHof1-2 = molecular target: SpHof1-2
# In short: as §1
# SpHof1-3 = molecular target: SpHof1-3
# In short: as §1
# SpHse1 = molecular target: SpHse1
# In short: as §1
# SpLsb1 = molecular target: SpLsb1
# In short: as §1
# SpLsb4 = molecular target: SpLsb4
# In short: as §1
# SpMyo1 = molecular target: SpMyo1
# In short: as §1
# SpNbp2 = molecular target: SpNbp2
# In short: as §1
# SpPex13 = molecular target: SpPex13
# In short: as §1
# SpRvs167 = molecular target: SpRvs167
# In short: as §1
# SpSla1-D1-D2 = molecular target: SpSla1-D1-D2
# In short: as §1
# SpSla1-D3 = molecular target: SpSla1-D3
# In short: as §1
binder,measurement,setting,value
RVRKTHVPASKRPSG,SPOT peptide array binding signal intensity,ScBbc1,15.5
same,SPOT peptide array binding signal intensity,ScBem1-D1,51
same,SPOT peptide array binding signal intensity,ScBzz1-D1,7.5
same,SPOT peptide array binding signal intensity,ScBzz1-D2,≤ 0
same,SPOT peptide array binding signal intensity,ScCyk3,51
same,SPOT peptide array binding signal intensity,ScFus1,117
same,SPOT peptide array binding signal intensity,ScHof1,1
same,SPOT peptide array binding signal intensity,ScHse1,469
same,SPOT peptide array binding signal intensity,ScLsb1,4.5
same,SPOT peptide array binding signal intensity,ScLsb2,7
same,SPOT peptide array binding signal intensity,ScLsb3,420
same,SPOT peptide array binding signal intensity,ScLsb4,5
same,SPOT peptide array binding signal intensity,ScMyo3,2
same,SPOT peptide array binding signal intensity,ScMyo5,1.5
same,SPOT peptide array binding signal intensity,ScNbp2,91.5
same,SPOT peptide array binding signal intensity,ScPex13,≤ 0
same,SPOT peptide array binding signal intensity,ScRvs167,2.17
same,SPOT peptide array binding signal intensity,ScSho1,230
same,SPOT peptide array binding signal intensity,ScSla1-D1-D2,510
same,SPOT peptide array binding signal intensity,ScSla1-D3,8.5
same,SPOT peptide array binding signal intensity,SpAbp1-D1,249
same,SPOT peptide array binding signal intensity,SpBbc1,≤ 0
same,SPOT peptide array binding signal intensity,SpBzz1-D1,41
same,SPOT peptide array binding signal intensity,SpBzz1-D2,≤ 0
same,SPOT peptide array binding signal intensity,SpCyk3,≤ 0
same,SPOT peptide array binding signal intensity,SpHof1,89.5
same,SPOT peptide array binding signal intensity,SpHof1-2,≤ 0
same,SPOT peptide array binding signal intensity,SpHof1-3,247
same,SPOT peptide array binding signal intensity,SpHse1,112
same,SPOT peptide array binding signal intensity,SpLsb1,3.75
same,SPOT peptide array binding signal intensity,SpLsb4,224
same,SPOT peptide array binding signal intensity,SpMyo1,4.25
same,SPOT peptide array binding signal intensity,SpNbp2,78
same,SPOT peptide array binding signal intensity,SpPex13,2
same,SPOT peptide array binding signal intensity,SpRvs167,1.17
same,SPOT peptide array binding signal intensity,SpSla1-D1-D2,4
same,SPOT peptide array binding signal intensity,SpSla1-D3,≤ 0
